Several values for one entry are separate records, joined by “and”; a condition that tells them apart may be missing. Identical values can stand only once. Unmarked numbers belong to inactive results. Inconclusive results are not listed. Where a call stands in place of a potency, no number is given. Activity calls are given as the source filed them. Unless noted, calls come from the whole dose curve; as a rule, active = well fitted curve in the direction sought with a large enough effect; inconclusive = small, poorly fitted or top-dose-only effect, or another doubt; inactive = no such curve, though single readings can be large; an effect the other way counts as inactive or inconclusive.
How the values were obtained:
[1] = Cell Viability - BJ (AID 421; calls by dose curve;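 note: potency is the fitted concentration of half-maximal effect; cells exposed to compound for 40 hours at 37 °C before readout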); conditions: BJ fibroblast viability, qHTS
In short: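 Luminescent ATP signal (CellTiter-Glo, 20 min at room temperature) served as the read-out of viable BJ cells after 40 hours of compound treatment. Responses were scaled between DMSO and 100 uM tamoxifen, and AC50 values were obtained by Hill modeling.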

[2] = Cell Viability - Jurkat (AID 426;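 active = dose-dependent loss of cell ATP signal giving a full or clear fitted curve, ranked by lower potency value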;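 note: potency is the fitted concentration of half-maximal effect; cells exposed to compound for 40 hours at 37 °C before ATP read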); conditions: qHTS
In short: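 Luminescent ATP read-out (CellTiter-Glo, 20 min at room temperature) after 40 hr compound exposure at 37 °C of Jurkat E6-1 cells, 5000/well. Decreased ATP taken as cytotoxicity; AC50 from standard Hill equation.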

[3] = Cell Viability - Hek293 (AID 427;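 active = compounds whose dose-response curve shows a full or clear partial loss of cell viability, called from curve shape rather than a numeric limit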;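 note: potency is the fitted concentration of half-maximal effect; cells exposed to compound for 40 hours at 37 °C before reading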); conditions: qHTS
In short: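 Luminescent ATP read-out (CellTiter-Glo, 20 min RT) after 40 hr compound exposure at 37 °C in complete medium. Signal normalized to DMSO (basal) and 100 uM tamoxifen (100% inhibition); concentration-response fitted with the standard Hill equation to give AC50.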

[4] = Cell Viability - MRC5 (AID 434; calls by dose curve;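 note: potency is the fitted concentration of half-maximal effect; cells exposed to compound for 40 hours at 37 °C; potency reflects cytotoxicity seen as loss of intracellular ATP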); conditions: MRC5 lung fibroblast viability, qHTS
In short: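 ATP luminescence read-out (CellTiter-Glo, 20 min RT) after 40 hr, 37 °C compound exposure of 1500 MRC5 cells/well. Data normalized to DMSO (basal) and 100 uM tamoxifen (100% inhibition); AC50 from standard Hill equation.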

[5] = Cell Viability - Mesenchymal (AID 546); conditions: mesenchymal cells viability, qHTS; series mostly up to 91.7 µM;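 note: cells exposed to compound for 40 hours before reading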
In short: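 Human renal mesenchymal cells (glomerulus-derived), 1000 cells/well, 5 hr 37 °C pre-incubation; compound 40 hr, 37 °C; CellTiter-Glo, 20 min RT; luminescence; AC50 via Hill equation.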

[6] = Cellular Toxicity (caspase-3) SHSY5Y (AID 657); conditions: SH-SY5Y caspase-3 activation, DMSO zero, 10 µM staurosporine = 100%; series mostly up to 91.7 µM;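 note: cells exposed to compound for 16 hours at 37 °C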
In short: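 qHTS, SH-SY5Y, 1500 cells/well, 5 h pre-incubation 37 °C; compound 16 h 37 °C; Caspase-Glo 3/7 1 h RT; luminescence. Norm.: DMSO = 0, 10 uM staurosporine = 100%. Hill fit → AC50.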

[7] = Cellular Toxicity (caspase-3) MRC-5 (AID 659); conditions: MRC-5 cells, luminescence, normalized: DMSO 0%, 10 µM staurosporine 100%; series mostly up to 91.7 µM
In short: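 MRC-5 fibroblasts, 1500/well; 16 h cpd, 37 °C; Caspase-Glo 3/7, 1 h RT; lumi read. Norm: DMSO = 0%, 10 uM staurosporine = 100%. Hill-fit AC50 from qHTS conc-response.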

[8] = Cellular Toxicity (caspase-3) Mesangial (AID 660); conditions: mesangial cells, normalized: DMSO 0%, 100 µM tamoxifen 100%; series mostly up to 91.7 µM;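 note: combined caspase 3 and 7 activity read by Caspase-Glo luminescence; cells exposed to compound for 16 h before the caspase read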
In short: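 Luminescent Caspase-Glo 3/7 readout (aminoluciferin substrate cleavage, 20 min RT) after 16 h compound exposure at 37 °C of normal human mesangial cells. Signal increase normalized between DMSO basal and 100 uM tamoxifen; Hill-equation AC50.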

[9] = Cellular Toxicity (caspase-3) SK-N-SH (AID 661); conditions: SK-N-SH caspase-3 activation, qHTS; series mostly up to 91.7 µM;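 note: cells exposed to compound for 16 hours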
In short: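 Luminescent Caspase-Glo 3/7 read-out after 16 hr compound exposure of SK-N-SH neuroblastoma cells at 37 °C. Signal increase normalized to DMSO (basal) and 10 uM staurosporine (100%); AC50 from Hill equation fits of qHTS concentration-response data.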

[10] = Cellular Toxicity (caspase-3) Hek293 (AID 664); conditions: HEK293 caspase-3 activation, DMSO = 0%, 100 µM tamoxifen = 100%; at 92.2 µM (top of the series);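 note: cells exposed to compound for 16 h at 37 °C before readout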
In short: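 Luminescent Caspase-Glo 3/7 readout (aminoluciferin release) in HEK293 cells after 16 h compound treatment, 37 °C. Normalization: DMSO = basal, 100 uM tamoxifen = 100% stimulation. Concentration-response fitted with standard Hill equation for AC50.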

[11] = Cellular Toxicity (caspase-3) N2a (AID 665); conditions: N2a cells, luminescence, normalized: DMSO 0%, 10 µM staurosporine 100%; series mostly up to 92.2 µM;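 note: compound exposure lasted 16 h at 37 °C before readout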
In short: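 Luminescent Caspase-Glo 3/7 readout in N2a mouse neuroblastoma cells after 16 h compound exposure at 37 °C. Signal scaled to DMSO (basal) and 10 uM staurosporine (100%). Concentration-response fitted with Hill equation for AC50.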

[12] = Cell Viability - LYMP1-002 - Assay at 16 hr (AID 948); conditions: LYMP1-002 lymphoblastoid cell viability; series mostly up to 92.2 µM
In short: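 Seed 2500 LYMP1-002 cells per well in complete medium and hold 5 hr at 37 C. Add compound across a concentration series and incubate 16 hr at 37 C. Add CellTiter-Glo, wait 30 min at room temperature, read luminescence.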

[13] = MultiTox-Fluor Cytotoxicity Assay - LYMP1-003 - Dead Cells (AID 961); conditions: LYMP1-003 lymphoblastoid cells, dead-cell protease fluorescence; series mostly up to 92.2 µM; note: nearly all actives have a fitted effect of over 70% in size
In short: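 Human lymphoblastoid LYMP1-003 cells (2500/well) were treated with compounds for 16 hr at 37 C in complete medium. Dead-cell protease release was read by bis-AAF-R110 fluorescence (Ex/Em 485/520). AC50 came from Hill fits, normalized to DMSO and 15 uM tetraoctylammonium bromide.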

[14] = MultiTox-Fluor Cytotoxicity Assay - LYMP1-003 - Live Cells (AID 962); conditions: LYMP1-003 lymphoblastoid cells, MultiTox-Fluor live-cell protease fluorescence; series mostly up to 92.2 µM;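 note: cells exposed to compound for 16 hours at 37 °C; cytotoxic hits lower the live-cell protease signal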
In short: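 Readout: live-cell fluorescence (Ex/Em=405/510) from GF-AFC cleavage after 60 min MultiTox-Fluor reagent at room temperature. Lymphoblastoid LYMP1-003 cells, 16 hr compound treatment, 37 C. Concentration-response fitted to standard Hill equation for AC50.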

[15] = Cell Viability - LYMP1-003 - Assay at 24 hr (AID 963); conditions: LYMP1-003 lymphoblastoid cell viability; series mostly up to 92.2 µM
In short: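 CellTiter-Glo luminescence (intracellular ATP) read after 24 hr, 37 C compound exposure of 2500 LYMP1-003 human lymphoblastoid cells/well in complete medium; qHTS concentration series; AC50 via standard Hill equation.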

[16] = Cell Viability - LYMP2-008 (AID 980); conditions: LYMP2-008 lymphoblastoid cell viability, qHTS; series mostly up to 92.2 µM; note: nearly all actives have a fitted effect of over 60% in size; note: potency is the fitted concentration of half-maximal effect
In short: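 Luminescent ATP read-out (CellTiter-Glo, 30 min RT) after 24 hr compound exposure at 37 C of human lymphoblastoid cells in complete medium. Decrease in ATP taken as cytotoxicity; AC50 derived by standard Hill fit of qHTS concentration-response data.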

[17] = qHTS Assay for Identification of Small Molecule Inducers of Hypoxia Response (AID 2120; active = well fitted curve in the direction sought with a large enough effect in the signal ratio, with a control signal flat, not every such curve was filed as active; the % refers to the signal ratio); conditions: hypoxia response reporter cells, beta-lactamase ratio readout; series mostly up to 104 µM
In short: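 Read-out: CCF4 FRET emission ratio 460nm/530nm (excitation 405nm), converted to %Activity, with AC50 fitted across a compound titration. ME-180 cells carried an HRE-driven beta-lactamase reporter; compound exposure 17 h, 37 degrees C.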

[18] = biological target: Peroxisome proliferator-activated receptor alpha (Homo sapiens) (UniProt Q07869); assay: qHTS assay for small molecule agonists of the peroxisome proliferator-activated receptor alpha (PPARalpha) signaling pathway (AID 651778); conditions: PathHunter PPARalpha complementation, chemiluminescence, 6 h; stronger effect = higher value
In short: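 Enzyme-fragment complementation assay in which ligand-bound PPARalpha translocates and forms an active enzyme that generates chemiluminescence. Cells were plated overnight, exposed to compound for 6 hr at 37 C, and then given detection reagent for 60 min at room temperature.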

[19] = qHTS assay for small molecule agonists of the antioxidant response element (ARE) signaling pathway measured by Nrf2-dependant transcriptional activity - cell viability counter screen (AID 720653; active = well fitted curve in the direction sought with a large enough effect in the repeat runs; an effect the other way counts as inactive or inconclusive); conditions: ARE-bla HepG2 viability, CellTiter-Glo ATP luminescence, 16 h; stronger effect = lower value
In short: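 ARE-bla HepG2 cells treated with compounds for 16 h at 37C; this counter screen measures viability as intracellular ATP by CellTiter-Glo luminescence after 30 min at room temperature.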

[20] = qHTS assay for cell viability of the p53RE-bla HCT-116 cell line (AID 743292); conditions: p53RE-bla HCT-116 viability, ATP luminescence, 16 h; series mostly up to 95 µM; note: nearly all actives have a fitted effect of over 55% in size
In short: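 Intracellular ATP of p53RE-bla HCT-116 cells measured by luciferase luminescence following 16 h compound incubation at 37 C; DMSO-only wells served as vehicle controls.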

Sequence of Peroxisome proliferator-activated receptor alpha (Homo sapiens) (Q07869 whole entry, looked up, the tested form may be a part): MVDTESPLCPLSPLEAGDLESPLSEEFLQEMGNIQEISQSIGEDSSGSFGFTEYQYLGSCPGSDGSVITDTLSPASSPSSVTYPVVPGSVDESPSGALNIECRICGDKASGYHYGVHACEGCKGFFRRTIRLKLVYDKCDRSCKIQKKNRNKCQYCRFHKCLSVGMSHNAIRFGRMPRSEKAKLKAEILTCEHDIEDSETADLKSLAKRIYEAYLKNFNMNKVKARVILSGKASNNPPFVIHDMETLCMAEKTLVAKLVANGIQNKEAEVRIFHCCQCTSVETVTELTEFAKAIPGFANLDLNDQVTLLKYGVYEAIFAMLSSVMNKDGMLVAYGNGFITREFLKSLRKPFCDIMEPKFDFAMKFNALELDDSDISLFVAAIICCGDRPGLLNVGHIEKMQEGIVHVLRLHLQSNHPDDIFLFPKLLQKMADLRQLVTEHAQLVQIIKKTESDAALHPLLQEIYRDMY

SMILES	Potency [1]	Potency [2]	Potency [3]	Potency [4]	Potency [5]	outcome [6]	outcome [7]	outcome [8]	Potency [9]	caspase-3 activation [10]	outcome [11]	outcome [12]	Potency [13]	outcome [14]	outcome [15]	Potency [16]	Potency [17]	max response [18]	max response [19]	Potency [20]
Oc1cc(Cl)ccc1Cl	> 92 µM	> 92 µM	> 92 µM	> 92 µM	inactive	inactive	inactive	inactive	inactive	-1.46%	inactive	inactive	inactive	inactive	inactive	inactive	inactive	-3.18% and 0.376%	14.5% and -2.04%	inactive
ClC=CCl	> 92 µM	> 92 µM	> 92 µM	> 92 µM	inactive	inactive	inactive	inactive	inactive	-1.83%	inactive	inactive	inactive	inactive	inactive	inactive	inactive	-2.13%	-14.4%	inactive
ClCC(Br)CBr (stereo not given)	> 92 µM	> 92 µM	> 92 µM	> 92 µM	inactive	inactive	inactive	inactive	inactive	0.439%	inactive	inactive	inactive	inactive	inactive	inactive	inactive	-1.61%	3.72%	inactive
CCC#N	> 92 µM	> 92 µM	> 92 µM	> 92 µM	inactive	inactive	inactive	inactive	inactive	-0.76%	inactive	inactive	inactive	inactive	inactive	inactive	inactive	-3.95%	13.6%	inactive
NNC(N)=S	> 92 µM	> 92 µM	> 92 µM	> 92 µM	inactive	inactive	inactive	inactive	inactive	0.435%	inactive	inactive	inactive	inactive	inactive	inactive	inactive	-1.77%	16.5%	inactive
ClC(Cl)C(Cl)Cl	> 92 µM	> 92 µM	> 92 µM	> 92 µM	inactive	inactive	inactive	inactive	inactive	-0.455%	inactive	inactive	inactive	inactive	inactive	inactive	inactive	-3.31%	-4.41%	inactive
OC[P+](CO)(CO)CO	> 92 µM	31.3 µM	> 92 µM	> 92 µM	inactive	inactive	inactive	inactive	inactive	0.818%	inactive	inactive	inactive	inactive	inactive	39.8 µM (active)	inactive	-6.87% and -1.39%	-17.6% and -11.9%	inactive
C1CC2OC2CC1C1CO1 (stereo not given)	> 92 µM	> 92 µM	> 92 µM	> 92 µM	inactive	inactive	inactive	inactive	inactive	-2.81%	inactive	inactive	inactive	inactive	inactive	inactive	inactive	-1.95% and -1.6%	-8.97% and -5.29%	inactive
CCNCC	> 92 µM	> 92 µM	> 92 µM	> 92 µM	inactive	inactive	inactive	inactive	inactive	1.2%	inactive	inactive	inactive	inactive	inactive	inactive	inactive	7.15%	14.5%	inactive
c1ccc(C2CO2)cc1 (stereo not given)	> 92 µM	> 92 µM	> 92 µM	> 92 µM	inactive	inactive	inactive	inactive	inactive	-0.153%	inactive	inactive	inactive	inactive	inactive	inactive	inactive	0.189%	-5.33%	inactive
Cc1ccc(N)cc1C	> 92 µM	> 92 µM	> 92 µM	> 92 µM	inactive	inactive	inactive	inactive	inactive	0.308%	inactive	inactive	inactive	inactive	inactive	inactive	inactive	-0.229%	-7.17%	inactive

From PubChem BioAssay (NCATS)
